Data from article PMC5540273 (PLoS ONE, 2017).

Columns and labels:
Settings in all cases: concentration: 1 μM, replicates: in singlicate; n = 1
[1] = tested on: MARK3
[2] = tested on: MARK4
[3] = tested on: MAST1
[4] = tested on: T1, MEK1
T1 construct: gene MAP2K1

[5] = tested on: T2, MEK2
T2 construct: gene MAP2K2

[6] = tested on: T3, MEK3
T3 construct: gene MAP2K3

[7] = tested on: T4, MEK4
T4 construct: gene MAP2K4

[8] = tested on: T5, MEK5
T5 construct: gene MAP2K5

[9] = tested on: T6, MEK6
T6 construct: gene MAP2K6

[10] = tested on: MELK
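Note: KINOMEscan kinase panel screen.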

Row | SMILES | %Inh [1] | %Inh [2] | %Inh [3] | %Inh [4] | %Inh [5] | %Inh [6] | %Inh [7] | %Inh [8] | %Inh [9] | %Inh [10]
1 | Fc1cccc(COc2ccc(Nc3ncnc4nn5ccccc5c34)cc2Cl)c1 [GW689066] | 0% | 0% | 23% | 0% | 0% | 0% | 8% | 45% | 0% | 5%
2 | Fc1cccc(COc2ccc(Nc3ncnc4sc(-c5ccc[nH]5)cc34)cc2Cl)c1 [GW707818] | 13% | 14% | 1% | 0% | 0% | 0% | 2% | 27% | 0% | 13%
3 | CNc1nccc(-c2c(-c3ccc(F)cc3)ncn2CCCN2CCOCC2)n1 [SB-222516] | 0% | 35% | 20% | 0% | 12% | 15% | 23% | 46% | 0% | 24%
4 | OCCOCCn1ccc2ncnc(Nc3ccc(Oc4cccc(Cl)c4)c(Cl)c3)c21 | 0% | 31% | 0% | 8% | 40% | 0% | 0% | 89% | 0% | 0%
5 | CCc1nc(-c2cccc(C)c2)c(-c2ccnc(NC(=O)c3ccccc3)c2)s1 | 0% | 28% | 25% | 5% | 2% | 7% | 4% | 54% | 0% | 22%
6 | FC(F)(F)c1cc(Nc2nccc(-c3c(-c4ccc(Cl)cc4)nn4ncccc34)n2)ccc1Cl [GW829351] | 0% | 17% | 20% | 6% | 21% | 0% | 0% | 1% | 0% | 0%
7 | Nc1nccc2scc(-c3ccc4c(c3)CCN4C(=O)Cc3cc(F)ccc3F)c12 [GSK2587663] | 4% | 0% | 9% | 0% | 0% | 0% | 5% | 67% | 0% | 0%
8 | Cn1ccc2ncnc(Oc3ccc(NC(=O)Nc4cccnc4)c(Cl)c3)c21 | 0% | 4% | 0% | 0% | 0% | 0% | 0% | 5% | 0% | 10%
9 | O=C(Nc1ccccc1F)NC1CCN(c2ccnc(Nc3ccc(F)cc3)n2)C1 (stereo not shown) [GSK1379722] | 0% | 0% | 14% | 0% | 0% | 0% | 25% | 12% | 0% | 0%
10 | C[C@@H]1CCN(C(=O)CO)C[C@@H]1N(C)c1ncnc2[nH]ccc12 | 0% | 0% | 5% | 0% | 0% | 0% | 0% | 12% | 3% | 0%
11 | CCc1nc(-c2cccc(N(C)S(=O)(=O)c3ccccc3)c2)c(-c2ccnc(Nc3ccc(N4CCN(C(C)=O)CC4)nc3)n2)s1 [GSK1645895] | 0% | 0% | 0% | 0% | 3% | 3% | 0% | 99.9% | 24% | 0%
12 | COC(=O)c1c(-c2ccccc2)c2cc(Cl)ccc2c(=O)n1Cc1ccc(S(C)(=O)=O)cc1 | 0% | 0% | 0% | 0% | 29% | 9% | 10% | 0% | 4% | 0%
13 | FC(F)(F)c1ccc(-c2cc(-c3c[nH]nc3-c3ccccn3)ccn2)cc1 [GW599550] | 0% | 2% | 0% | 5% | 0% | 0% | 18% | 8% | 0% | 0%
14 | O=C(CCO)NCCn1ccc2ncnc(Nc3ccc(Oc4cccc(C(F)(F)F)c4)c(Cl)c3)c21 | 0% | 0% | 0% | 0% | 34% | 0% | 0% | 99.4% | 0% | 0%
15 | Cl.Fc1ccccc1COc1ccc(Nc2ncnc3ccc(-c4nnc(C(F)(F)F)o4)cc23)cc1Cl [GW424170] | 0% | 0% | 0% | 0% | 0% | 0% | 28% | 10% | 0% | 0%
16 | CS(=O)(=O)CCNCc1ccc(-c2ccc3ncnc(Nc4ccc(OCc5ccccc5)c(Cl)c4)c3c2)o1.Cl [GW574783] | 3% | 9% | 23% | 10% | 0% | 3% | 15% | 85% | 0% | 23%
